Experimental data from PubChem BioAssay.

biological target: Alpha-bungarotoxin (Bungarus multicinctus) (UniProt P60615); test: alpha-bungarotoxin binders on microarray, profiling panel, artefact control for SMM control protein annotation, biochemical, small-molecule microarray, Alexa647 label, 635/667 nm fluorescence (AID 1117); settings: alpha-BTX-A647 binding fluorescence, higher = more signal
Sequence (P60615 whole entry, looked up): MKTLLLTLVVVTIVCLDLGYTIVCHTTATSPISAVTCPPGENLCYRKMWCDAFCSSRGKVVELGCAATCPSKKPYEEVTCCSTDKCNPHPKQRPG

| Compound | composite z-score |
| --- | --- |
| COc1c(C)cc(-c2cc3c(c(-c4ccc(Oc5ccccc5)cc4)n2)[Si](C(C)C)(C(C)C)OC3)cc1C | 0.327 |
| CCOC(=O)C[C@H]1[C@H](OC(=O)c2ccc(-c3ccccc3)cc2)[C@@H](NC(=O)c2ccc3ccccc3c2)c2cc(OCCCO)ccc2N1C(=O)Cc1ccc(OC)cc1 | 0.0773 |
| CC(C)C(=C=CC[C@@H](O)c1ccccc1OCCO)C[C@@H](O)c1ccccn1 | 0.125 |
| CN(C)C(=O)[C@@]1(CCC(=O)OC(C)(C)C)N=C(c2ccc(OCCCO)cc2)O[C@H]1c1ccccc1 | 0.575 |
| C=CCN1C(=O)[C@]2(O[C@H](CCO)[C@@H]([Si](C)(C)c3ccc(OC)cc3)[C@@H]2C)c2cc(NC(=O)[C@H](C)O)ccc21 | 0.69 |
| Cc1ccc(S[C@]2(C(=O)NCCN3CCOCC3)CC(=O)N(Cc3cc(C(F)(F)F)cc(C(F)(F)F)c3)[C@@H]2c2ccc(CO)cc2I)cc1 | -0.306 |
| CCOC(=O)C[C@H]1[C@H](OC(=O)c2ccc(C(=O)c3ccccc3)cc2)[C@@H](NC(=O)C2CCCCC2)c2cc(OCCCO)ccc2N1C(=O)c1ccccc1 | 0.745 |
| CC(C)(C)N1CC=CC23O[C@@H]4/C=C\CCCOC(=O)C4[C@H]2C(=O)N(CCO)[C@@H]3C1=O (some centres undefined) | -0.709 |
| CC1CC/C=C\[C@H]2OC34C=CCN(Cc5ccccc5)C(=O)[C@H]3N(CCCCCO)C(=O)[C@@H]4C2C(=O)O1 (some centres undefined) | 1.39 |
